A selection: hits, their analogues and other compounds. The true share with any hit is near 21%.
CHX counter – counter-screen for Shiga toxin inhibitors: cycloheximide protein synthesis inhibition; AID 2314; 12% of 300,000 active; max response, %; cell reporter, cycloheximide protein synthesis inhibition counterscreen; in the data active = max response mostly above about 13%, no sharp cut-off; inactive = mostly below about 14%; also: read at 38.3 µM for the half of the compounds with a filed dose; 0% is about no effect
NS1 function inh – inhibitors of influenza NS1 protein function. Potency, µM (highest dose often 46.1 µM), for inactives: at the top dose activity, positive = more growth. 0.4% of 270,000 active. AID 2326; calls by dose curve; also: potency is read from the fitted curve at half-maximal effect; actives are rising curves; nearly all actives have a fitted effect of over 50% in size
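S. cerevisiae expressing influenza A NS1, grown in glucose, washed, then diluted 1:100 into pH 6.0 -URA galactose medium with 23 nl compound. Growth recovery read as OD600; NS1-free strain serves as control.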
Pf growth 96h – P. falciparum growth inhibition at 96 hours. Potency, µM (series often up to 28.7 µM), for the others: top-dose activity change, negative = inhibition, hits mostly inhibitors. P. falciparum luciferase reporter growth, 96 h. 6.9% of 320,000 active; also: potency is read from the fitted curve at half-maximal effect; % is scaled to controls: 0 for no effect and ±100 for the full control effect
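Two parasite generations (96 h, 37 C, 5% CO2) of compound exposure in infected erythrocytes (0.05% parasitemia, 2% hematocrit). Luciferase-reporter P. falciparum; decreased luminescence indicates inhibited growth, aimed at apicoplast-acting delayed death.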
Shiga toxin inh – blocks Shiga toxin action in Vero cells; Vero cells, Shiga toxin protein synthesis inhibition reporter; inhibition, % at 38.7 µM; 9.2% of 290,000 active; in the data active = inhibition mostly above about 28%, no sharp cut-off; inactive = mostly below about 43%; also: 0% is about no effect
Pf growth 48h – P. falciparum growth inhibition at 48 hours (one generation) | 5.9% of 310,000 active | AID 504832 | Potency, µM (titrated, usually from 28.7 µM), for inactives: at the highest dose activity change, negative = inhibition, usual class: inhibitors | P. falciparum luciferase growth in erythrocytes, 48 h; also: potency is read from the fitted curve at half-maximal effect; % is scaled to controls: 0 for no effect and ±100 for the full control effect
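In quantitative HTS format, infected erythrocytes bearing luciferase-reporter parasites were treated for a single generation at 37 C. Luminescence after adding detection reagent served as the growth measure.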
FBPA Giardia inh – inhibitors of Giardia lamblia fructose-1,6-bisphosphate aldolase | A8B2U2 | purified Giardia FBPA | Potency, µM (titrated, usually from 59.6 µM), for inactives: at the top dose activity, negative = inhibition, most hits filed as inhibitors | 0.71% of 290,000 active | AID 2451; also: potency is read from the fitted curve at half-maximal effect; % is scaled to controls: 0 for no effect and ±100 for the full control effect; nearly all actives have a fitted effect of over 55% in size
Target sequence (A8B2U2 whole entry, looked up): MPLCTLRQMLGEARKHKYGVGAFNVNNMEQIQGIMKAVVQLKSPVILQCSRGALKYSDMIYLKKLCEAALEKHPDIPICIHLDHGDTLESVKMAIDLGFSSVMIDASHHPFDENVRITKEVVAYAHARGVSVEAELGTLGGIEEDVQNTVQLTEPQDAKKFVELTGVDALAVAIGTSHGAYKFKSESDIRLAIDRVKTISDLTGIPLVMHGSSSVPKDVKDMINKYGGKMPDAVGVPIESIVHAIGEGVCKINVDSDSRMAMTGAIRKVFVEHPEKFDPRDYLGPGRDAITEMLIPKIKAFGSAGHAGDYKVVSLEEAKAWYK
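Giardia FBPA (40 nM reagent) was preincubated 10 min at RT with compound (up to 57.5 uM final), then substrate plus GAPDH/TPI/NAD/arsenate coupling system with diaphorase/resazurin was added; resorufin fluorescence (525/598 nm) was read after 20 min.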
The depositor's hits bear a star; [ ] = remark or other dose. Unless noted, calls follow the shape of the dose curve; as a rule, active = well fitted curve in the direction sought with a large enough effect; inconclusive = small, poorly fitted or top-dose-only effect, or another doubt; inactive = no such curve, though single readings can be large; an effect the other way counts as inactive or inconclusive.

Cc1ccccc1N1C(=O)CC(Sc2nnc(-c3ccccc3)o2)C1=O (configuration not stated) was read as CHX counter 19*, NS1 function inh -64%, Pf growth 96h 0%, Shiga toxin inh 10, Pf growth 48h 16% and FBPA Giardia inh 3%.
Screening NCCOB(c1ccccc1)c1ccccc1 returned FBPA Giardia inh -2%.
For CN(CC(=O)Nc1cccc(F)c1)C(=O)c1cn(-c2ccccc2)nc1-c1ccc(Cl)cc1 the results were Pf growth 96h inconclusive and Pf growth 48h 15µM*.
For O=C(Nc1ccon1)c1ccc(Br)o1 the results were CHX counter 0, NS1 function inh -2%, Pf growth 96h inconclusive, Shiga toxin inh -7, Pf growth 48h 13% and FBPA Giardia inh 0%.
O=C(NCCCN1CCOCC1)Nc1ccc(Cc2ccc(NC(=O)NCCCN3CCOCC3)cc2)cc1 was read as CHX counter -5, NS1 function inh -8%, Pf growth 96h 1.7µM*, Shiga toxin inh -13, Pf growth 48h 2.6µM* and FBPA Giardia inh 12%.
Screening CN(C)c1ccc(NC(=O)CCN2CCN(c3ccccn3)CC2)cc1 returned CHX counter 1, NS1 function inh 2%, Pf growth 96h 29%, Shiga toxin inh -7, Pf growth 48h 6% and FBPA Giardia inh -10%.
For CC(C)CO/N=C1/C[C@@H](O)[C@@H](O)[C@@H]2[C@@H]3C(=O)N([C@@H](C)c4ccccc4)C(=O)[C@H]3CC[C@H]12 the results were FBPA Giardia inh -4%[12.9 µM].
CSc1ccccc1C(=O)Nc1nc2ccccc2[nH]1 was read as CHX counter 39*, Pf growth 96h 71%, Shiga toxin inh 73*, Pf growth 48h 145% and FBPA Giardia inh -7%.
CC(=O)Nc1nc2ccc(NC(=O)c3ccco3)cc2s1 was read as CHX counter 45*, NS1 function inh 10%, Pf growth 96h 149%, Shiga toxin inh 55* and FBPA Giardia inh -3%.
For CCOC(=O)C1CCCN(CC(=O)Nc2nccs2)C1 (configuration not stated) the results were CHX counter 7, NS1 function inh inconclusive, Pf growth 96h -10%, Shiga toxin inh -11, Pf growth 48h inconclusive and FBPA Giardia inh inconclusive.
`Cc1c(C)c2c(OCC(=O)N[C@@H](Cc3ccccc3)C(=O)O)cc3c(c2oc1=O)CCC(C)(C)O3` gave CHX counter 2, NS1 function inh 20%, Pf growth 96h inconclusive, Shiga toxin inh -6, Pf growth 48h inconclusive and FBPA Giardia inh 0%.
`Clc1cc(Cl)c2nc(N3CCOCC3)sc2c1` gave CHX counter 31*, NS1 function inh -11%, Shiga toxin inh 51*, Pf growth 48h 101% and FBPA Giardia inh 2%.
`COc1ccc(CCNc2ccc(C)cc2)cc1` gave CHX counter 17, NS1 function inh -7%, Shiga toxin inh 18, Pf growth 48h 25% and FBPA Giardia inh 7%.
Screening NS(=O)(=O)c1ccc(NC(=O)CSc2cn[nH]n2)cc1 returned CHX counter -2, NS1 function inh 6%, Pf growth 96h -12%, Shiga toxin inh -15, Pf growth 48h 17% and FBPA Giardia inh -6%.
`C[n+]1nc(Nc2cccc3ccccc23)sc1-c1ccc(C(=O)O)cc1` gave CHX counter 18*, NS1 function inh 10%, Pf growth 96h 9%, Shiga toxin inh 35*, Pf growth 48h 4% and FBPA Giardia inh -1%.
COc1ccc(S(=O)(=O)N2CCOCC2)cc1NC(=O)CN1CCCCCC1 was read as CHX counter 2, Pf growth 96h 40%, Shiga toxin inh -3, Pf growth 48h -4% and FBPA Giardia inh 6%.
Cc1ccc(C(=O)CC(=O)c2cc(Cl)ccc2O)cc1 was read as CHX counter 35*, NS1 function inh -135%, Shiga toxin inh 121*, Pf growth 48h inconclusive and FBPA Giardia inh -12%.
